According to PubChem BioAssay AID1345082 (National Center for Advancing Translational Sciences (NCATS), 2018):
Screen size: about 94,000 compounds; about 4,000 (4.3%) were called active. A call without a number means that no potency is given here. Roughly 29% stayed inconclusive and do not appear here. Calls come from the whole dose curve; as a rule, active = well fitted inhibition curve with a large enough effect; inconclusive = small, poorly fitted or top-dose-only effect; inactive = no such curve, though single readings can be large or run the other way. Only a selection was taken, and actives are over-represented in it overall.

Test: Cytotoxic Profiling in NIH 3T3 Cell Line of Diverse Libraries Using Quantitative High-Throughput Screening; note: nearly all actives have a fitted effect of over 55% in size
Settings: NIH 3T3 viability, CellTiter-Glo ATP luminescence, 48-72 h; series mostly up to 96.7 µM
How it was run: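 Viability of NIH 3T3 cells after 48 or 72 hr compound treatment at 37 °C was assessed by CellTiter-Glo, with luminescence imaged following a 10 min room-temperature step.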
Potency is the fitted concentration of half-maximal effect.

Row | Compound | Potency
1 | COc1ccc(N2CCN(C3CCCN(CC(=O)N(C)C(C)C)C3)CC2)cc1 (stereo unspecified) | inactive
2 | CC(C)C[C@@H]1N[C@H](C(=O)NC(C)C)Cc2c[nH]c3cccc1c23 | 100 µM (active)
3 | Cc1nc2c(c(-c3ccc(Cl)cc3)n1)CCN([S+](=O)([O-])c1c(C)noc1C)CC2 | inactive
4 | COCCNC(=O)c1nc(-c2cc(Cl)cc(Cl)c2)c2ccccn12 | inactive
5 | O=C(Nc1ccccc1)N1CCC(C(=O)N2CCC(N3CCOCC3=O)CC2)CC1 | inactive
6 | Cn1nc2n(c1=O)CCN(S(=O)(=O)c1ccc(C#N)cc1)CC2 | inactive
7 | Cc1cc(C(=O)N[C@H](C)c2c(-c3ccc(F)cc3)noc2C(=O)O)nn1C | inactive
8 | O=C(C1CCCC1)N1Cc2ccccc2CC2(CCCCN2CC2CCNCC2)C1 (stereo unspecified) | 17.8 µM (active)
9 | Cc1ccc(-c2nnc3ccc(-c4ccoc4)nn23)nc1 | 100 µM (active)
10 | COc1cccc(CN2CCN(C(=O)c3cnc4ccccn4c3=O)CC2=O)c1 | inactive
11 | Cc1ccc(CN2C[C@@H](CO)[C@H](c3nc(C)no3)C2)nc1 | inactive
12 | Cc1cc(C2CCCN2C(=O)c2ccccc2)on1 (stereo unspecified) | inactive
13 | CCCN1C(=O)Cc2ccccc2C1C(=O)NCc1cccc(OC)c1OC (stereo unspecified) | inactive
14 | O=c1cc(N2CCOCC2)oc2c(NCc3ccncc3)nccc12 | 44.7 µM (active)
15 | CCc1ccccc1S(=O)(=O)N1CCN(C2(CC)CCN(C(=O)C(C)C)C2)CC1 (stereo unspecified) | inactive
16 | O=C(C1CCN(Cc2ccccc2-c2cccnc2)CC1)N1CCN(Cc2ccccc2)CC1 | inactive
17 | O=C(C1CCC1)N1CCC(Oc2cccnc2)C1 (stereo unspecified) | inactive
18 | COCCn1c(C)cc(C(=O)N2CCCCCCNC(=O)CC2)c1C | inactive
19 | CC(=O)N1CCC(NC[C@H]2O[C@H](Cc3cc(-c4cccc(O)c4)on3)CC[C@@H]2O)CC1 | inactive
20 | COc1ccc(CNC(=O)CC[C@@H]2CNC(=O)[C@@H]3C[C@H](NC(=O)NC(C)C)CN23)cc1 | inactive
21 | Cn1ncc2c(C(=O)NCc3cccnc3)cc(C(C)(C)C)nc21 | 44.7 µM (active)
22 | CN(C)C(=O)N1CCCC1C(=O)N1CCC(c2nc3ccncc3[nH]2)C1 (stereo unspecified) | inactive

Row | Compound | Potency
23 | COc1cccc(-c2cc(C(=O)N3CCN(C(C)=O)CC3)c3cnn(C)c3n2)c1 | inactive
24 | CC(=O)Nc1ccc(NC(=O)Cn2nc3c(cc2=O)CCCCC3)cc1 | inactive
25 | O=C(Cn1c2c(c(=O)n1Cc1ccccc1)CCN(Cc1ccccc1)C2)NCc1cccc(Cl)c1 | inactive
26 | Cc1ccc2c(c1)C(C[C@H]1CN(C(=O)NC(C)C)CC[C@H]1CC(=O)O)=NCC2 | inactive
27 | O=C(C1CCCC1)N1CCCCC1c1nc(C2CC2)n[nH]1 (stereo unspecified) | inactive
28 | COc1ccc(CN2C(=O)CO[C@H]3CN(Cc4cccnc4)C[C@H]32)cc1 | inactive
29 | COCCNC(=O)C(C)[C@@H]1CC[C@@]2(C)CC[C@H](NC(=O)c3ccccc3)[C@@H](C)[C@@H]2[C@H]1O (stereo partly specified) | inactive
30 | Cc1cn2nc(C(=O)Nc3ccc(F)cc3F)cc2c(N(C)Cc2ccccc2)n1 | inactive
31 | CC(C)c1ccc([S+](=O)([O-])N2CCN(c3cccc(CN(C)[S+](C)(=O)[O-])c3F)CC2)cc1 | 35.5 µM (active)
32 | OC[C@@H]1O[C@H](CNC2CCOCC2)[C@H](N2CCc3ccccc3C2)[C@@H]1O | inactive
33 | O=C1NC2(Cc3ccccc31)CN([S+](=O)([O-])c1cccc(C(F)(F)F)c1)C2 | inactive
34 | COc1ccc2nc3n(c2c1)[C@@H](CNC(=O)c1cnccn1)COC3 | inactive
35 | Cn1ncc2c(C(=O)NCC#N)cc(-c3cccc(C(F)(F)F)c3)nc21 | inactive
36 | Cc1ccccc1CNC(=O)CN1C(=O)C2(CCNCC2)Nc2ccccc21 | inactive
37 | CC(=O)/C=C/C1=CC(C)(C)COc2ccc(O)cc21 | 25.1 µM (active)
38 | O=C(NCC1CC1)c1nc2c(o1)CCN(CCc1ccccc1)CC2 | inactive
39 | CNC(=O)N1CCC(C2CCN(C(=O)CSC)C2)CC1 (stereo unspecified) | inactive
40 | O=C(NC1CCN(c2cc(-c3ccc(Cl)cc3)[nH]n2)C1)c1c[nH]c2ccccc12 (stereo unspecified) | 39.8 µM (active)
41 | Cc1cnc(C2CCC2)n1CCNS(=O)(=O)c1cc(F)ccc1F | inactive
42 | CN1[C@@H](CCC(=O)N2CCCC2)CNC(=O)[C@@H]2[C@H]1CCN2Cc1ccc(S(C)(=O)=O)cc1 | inactive
43 | Cc1ccc(C2Cn3nnc(C(=O)N4CCC(C(=O)NCc5cccnc5)CC4)c3CO2)cc1 (stereo unspecified) | inactive
44 | COCCNC(=O)C[C@@H]1C[C@H]2O[C@H](CNC3CCN(C)CC3)[C@@H](O)[C@H]2O1 | inactive

Row | Compound | Potency
45 | COc1ccc(-c2[nH]nc3ncc(-c4cn[nH]c4)nc23)cc1F | inactive
46 | Cc1cc(N)n(CC(=O)N[C@@H]2COCC[C@@H]2OCc2c(C)noc2C)n1 | inactive
47 | COCCn1c2c(c(=O)n1-c1ccccc1)CCN(Cc1cccc(C#N)c1)C2 | 100 µM (active)
48 | COCC(=O)N[C@@H]1CN(Cc2ccc(F)c(OC)c2)C[C@H]1CO | inactive
49 | CCn1cc(S(=O)(=O)N2CC[C@@H]3C(=O)NCCCCCCN(Cc4ccncc4)[C@@H]3C2)cn1 | inactive
50 | COc1ncccc1Nc1ncc(-c2ccccc2)c2c1OCC2 | inactive
51 | O=C(Nc1ccccc1)C1CN(S(=O)(=O)c2cccnc2)CC12CCCCC2 (stereo unspecified) | inactive
52 | Cc1oc2c(c1C(=O)NCCN1CCCC1)CN(Cc1ccc(F)cc1)CC2 | inactive
53 | COC1CN(C2CCN(C(=O)C3CCC3)CC2)C12CCOCC2 (stereo unspecified) | inactive
54 | COc1ncccc1-c1cc(-c2cn[nH]c2)c2cncn2c1 | 70.8 µM (active)
55 | COc1ccc(CCC(=O)N2CCCC3(CC2)CN(C)C(=O)O3)cc1OC (stereo unspecified) | inactive
56 | Cc1noc(C)c1S(=O)(=O)NCC1Cn2cccc2C(=O)N1C (stereo unspecified) | inactive
57 | CC(C)c1ccc(C(=O)N2C[C@@H]3CCCN4CCC[C@@H]([C@H]34)[C@H]2CCCC(=O)N2CCOCC2)cc1 | inactive
58 | CCn1ccc(C(=O)NCC2CCCCC(=O)N2)n1 (stereo unspecified) | inactive
59 | Cc1cccc(-c2noc([C@@H]3Cc4nc[nH]c4CN3C(=O)CCC(=O)O)n2)c1 | inactive
60 | CN1CCC(NC[C@H]2O[C@@H]3C[C@@H](CC(=O)NCc4cnn(C)c4)O[C@@H]3[C@@H]2O)CC1 | inactive
61 | Cc1noc2c(N3CC[S+](=O)([O-])CC3)cc(-c3ccc(Cl)cc3)nc12 | 10 µM (active)
62 | Cc1nn(-c2ccccc2)c2c1C(C(C)C)N(C1CCN(C(=O)c3ccc(Cl)nc3)CC1)C2=O (stereo unspecified) | inactive
63 | Cc1cc(Cl)ccc1-c1ccc(CN)cc1 | 31.6 µM (active)
64 | COc1ccccc1-c1onc(C)c1C(=O)NCCC(c1ccccc1)c1ccccc1 | 31.6 µM (active)
65 | CC(C)CNc1ncnc2c1CN(C1CCC1)C(=O)CN2C | inactive
66 | COc1ccccc1C(=O)N1CCCN(CCc2ccccc2)c2ccccc21 | 31.6 µM (active)
